99 molecules from PubChem BioAssay AID2732 (Emory University Molecular Libraries Screening Center, 2010) can be followed below.

Molecules are shown by their SMILES. About 8,200 (3.7%) of roughly 220,000 compounds were called active. The sample holds actives, similar compounds and a random draw of the others, so the mix is not that of the screen. Values without a mark were called inactive.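 The calls were made as follows: active = compounds that reduced the stress-induced luciferase reporter signal by more than about 70% of percent inhibition (limit read from the data); inactive = the rest.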

The nature of this experiment: inhibitors of CHOP promoter induction, primary screen, cell-based, unfolded protein response, luciferase reporter (AID 2732).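 Also: 0% = tunicamycin plus vehicle and 100% = wells without tunicamycin.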 The settings on record: CHO-K1 CHOP-promoter luciferase, tunicamycin-induced, 15-18 h; at 10 µM; hits give high values.
Regarding `O=C(N/N=C/c1ccc(OCc2ccccc2)cc1)c1ccc(O)cc1`, the inhibition is -37.6%.

On to `CCCCOC(=O)c1[nH]c(C)c(C(=O)OC)c1C`, for which the inhibition was -2.34%.

For the molecule `CCc1ccc(NC(=O)Cn2nc(C)c([N+](=O)[O-])c2C)cc1`, the inhibition was 14.9%.

Turning to `CCn1c2ccccc2c2cc(NC(=S)N3CCOCC3)ccc21`, the inhibition was 30.3%.

Regarding `COc1ccc(NC(=O)c2cn(-c3ccccc3)nc2SC)cc1`, the inhibition was 14.6%.

Turning to `O=C1CCC(=O)N1c1ccc(NCCc2ccccc2F)c([N+](=O)[O-])c1`, the inhibition is 20%.

Consider `O=C(O)[C@@H]1CCCN1c1ncnc2sc3c(c12)CCC3`, for which the inhibition is -1.98%.

Take `Cc1cc2cc3c(cc2nc1SCC(=O)Nc1c(C)cccc1C)CCC3`: the inhibition is 79.2% (active).

For `COc1ccc(/C=C/C(=O)Nc2cccnc2)cc1OC`, the inhibition was 2.86%.

On to `Cc1ccc(NC(=O)Nc2cc(-c3ccccc3)nn2C)cc1Cl`, for which the inhibition is 7.85%.

Turning to `O=c1c2c3c(sc2n(CCN2CCCC2)c(=O)n1Cc1ccccc1)CCCCC3`, the inhibition was 44.2%.

Regarding `O=C(O)CC12CC3CC(C1)CC(n1ncc(NCc4ccc(F)cc4)c(Cl)c1=O)(C3)C2`, the inhibition was -5.94%.

For the molecule `Clc1ccc2nc(-c3ccccc3)nc(C(Cl)Cl)c2c1`, the inhibition is 75.6% (active).

On to `CCN(CC)C(=O)CN(c1cccc([N+](=O)[O-])c1)S(=O)(=O)c1ccccc1`, for which the inhibition is 0.69%.

For the molecule `Cc1cccc(NC(=O)c2ccc([N+](=O)[O-])o2)c1`, the inhibition was -27%.

Consider `Cc1cccc(NC(=O)Nc2cccc(Oc3c(F)c(F)c(F)c(F)c3F)c2)c1`, for which the inhibition is 97.1% (active).

Consider `Cc1noc(C)c1-c1nc(CSc2ccc(Cl)cc2)no1`, for which the inhibition was 20.1%.

As to `CC(C)S(=O)(=O)c1csc(NC(=O)Nc2ccc(Cl)cc2)c1Cl`, the inhibition was -24.8%.

For the molecule `COc1ccc(NS(=O)(=O)c2ccc(N3CCOCC3)c(NC(=O)c3ccccc3Br)c2)cc1`, the inhibition was -3.53%.

On to `C=C(C)COc1ccc(-c2n[nH]c(C)c2-c2ccccc2OC)c(O)c1`, for which the inhibition is 105% (active).

Turning to `NC(=O)c1c(NC(=O)CSc2nnc(-c3ccco3)n2N)sc2c1CCCC2`, the inhibition was 22.2%.

In the case of `O=C(NCc1ccco1)C1CCCN1S(=O)(=O)c1ccccc1C(F)(F)F` (centres undefined), the inhibition was 14.3%.

Regarding `O=C(NNc1cc(Cl)cc(Cl)c1)c1c(F)cccc1Cl`, the inhibition is 30.1%.

For the molecule `Cc1ccc(N2C(=O)CN=C2Nc2nc(C)cc(C)n2)cc1`, the inhibition was 17%.

Take `O=C(Nc1ccc(N2CCOCC2)nc1)c1c(F)cccc1F`: the inhibition is -6.02%.

On to `Cc1ccc(Cc2nc(-c3cccc(C)c3)no2)cc1`, for which the inhibition is 83.2% (active).

On to `S=C(NCC1COc2ccccc2O1)Nc1ccc(Br)cc1` (centres undefined), for which the inhibition was 81.2% (active).

On to `COc1cccc(Nc2nnc(SCC(=O)N3CC(=O)Nc4ccccc43)s2)c1`, for which the inhibition is -4.27%.

On to `C#CCOCCOCCOCCNc1nc(N2CCN(C(=O)[C@H](CCC(=O)O)n3cc(C(N)CO)nn3)CC2)nc(N2CCN(C(=O)[C@H](CCCCN)n3cc(C(N)CC(C)C)nn3)CC2)n1` (some centres undefined), for which the inhibition is -22.6%.

For the molecule `Cc1ccccc1NC(=O)NCc1ccco1`, the inhibition was -12.4%.

In the case of `CC1(C)CC(=O)C=C(Nc2ccccc2)C1`, the inhibition is 5.42%.

With `CC1CCCN(Cc2nc3c(c(=O)n(C)c(=O)n3C)n2CC(=O)c2ccccc2)C1` (centres undefined), the inhibition is 3.62%.

On to `Cc1cc(C(=O)NNS(=O)(=O)c2ccccc2C(F)(F)F)nn1C(C)(C)C`, for which the inhibition is 14.2%.

`CNC(=S)NNC(=O)c1oc2nc(-c3ccccc3)cc(-c3ccco3)c2c1N`: the inhibition was -27.7%.

Regarding `CCOC(=O)c1ccc(S(=O)(=O)N(CCO)Cc2cc3cc(OC)c(OC)cc3[nH]c2=O)cc1`, the inhibition was 23.6%.

For `CC(C)(C)C1C/C(=C/c2ccco2)C(=O)/C(=C/c2ccco2)C1` (centres undefined), the inhibition is 108% (active).

With `CCC1S/C(=N/N=C/c2ccco2)NC1=O` (centres undefined), the inhibition is 40.4%.

In the case of `O=C(CSc1nnc2n1CCCN2)c1ccccc1`, the inhibition is -11.1%.

In the case of `CCN(CC(=O)Nc1ccc(S(=O)(=O)N2CCCC2)cc1)CC(=O)Nc1cccc(OC)c1`, the inhibition is 2.69%.

With `Cc1cccc(-[n+]2c(-c3cccc(Br)c3)[nH]c3nc4ccccc4nc32)c1`, the inhibition is 18.3%.

For the molecule `Cc1nnc(NC(=O)CCCOc2ccccc2)s1`, the inhibition was 26.2%.

Consider `O=C(NCCCn1ccnc1)C(=O)NCC1OCCN1S(=O)(=O)c1cc(F)ccc1F` (centres undefined), for which the inhibition is 19.4%.

Regarding `CCOC(=O)C(=CNNc1ccsc1C(=O)OC)C(=O)OCC`, the inhibition was 8.45%.

Take `COC(=O)C1=C(C)N(C)C(C)=C(C(=O)OC)C1c1cccc(Br)c1`: the inhibition is 71.4% (active).

On to `Cc1cc(NC(=O)CCC(=O)N(c2cccc(F)c2)C(C(=O)NC2CCCC2)c2ccncc2)no1` (centres undefined), for which the inhibition was -6.58%.

`Nn1c(SCc2ccccc2)nnc1C1CCCCC1`: the inhibition was -9.53%.

In the case of `Cc1ccc(Cn2c(SCC(=O)N/N=C/c3ccccc3OCC(=O)O)nc3ccccc32)cc1`, the inhibition was 19.7%.

Consider `Cc1cc(C(F)(F)F)nn1-c1nc(-c2ccco2)cc(C(F)(F)F)n1`, for which the inhibition was 30.6%.

As for `COc1ccc(-c2noc(-c3cccc(OC)c3OC)n2)cc1OC`, the inhibition is 19%.

With `CCOC(=O)N1CCN(C(=O)c2ccc3c(c2)N(Cc2ccc(C)cc2)CCS3)CC1`, the inhibition was 76.8% (active).

For `FC(F)(F)c1cccc(NC(=S)Nc2cccc(Cl)c2)c1`, the inhibition was 87.2% (active).

Take `Nc1ccccc1C(=O)NC1CCCCNC1=O` (centres undefined): the inhibition is 13.6%.

On to `CCCCSc1nc2c(c(=O)n1CC)SC(C)C2` (centres undefined), for which the inhibition was 97.1% (active).

Consider `O=C(NCCc1c[nH]c2ccc(Cl)cc12)c1ccc([N+](=O)[O-])cc1`, for which the inhibition is -3.24%.

Regarding `CC(C)CCn1c(CN(C)Cc2ccccc2)nc2c1c(=O)n(C)c(=O)n2C`, the inhibition is 16%.

`CCOC(=O)Cn1c(N)c(C(=O)OC)sc1=S`: the inhibition is 25.2%.

For `O=C(CSc1ncn[nH]1)Nc1nc(-c2cccc([N+](=O)[O-])c2)cs1`, the inhibition was 7.63%.

For the molecule `Cc1ccc(SCCC(=O)OCC(=O)Nc2ncc(Cl)cc2Cl)cc1`, the inhibition was 82% (active).

For the molecule `O=[N+]([O-])c1cccc2ncccc12`, the inhibition was 15.2%.

Regarding `O=C(CNCCC1=CCCCC1)Nc1ccccc1N1CCCCCC1`, the inhibition was 72.9% (active).

`O=c1[nH]c(SCc2cccc(F)c2)nc2ccccc12`: the inhibition was 8.81%.

Regarding `COc1ccc(NC(=O)/C(C#N)=C\c2cc(OC)c(OCc3ccc(C(=O)O)cc3)cc2Br)cc1`, the inhibition is 103% (active).

Take `O=C(COc1ccccc1)NCCc1nc2ccccc2[nH]1`: the inhibition was -0.39%.

As to `CC(NC(=O)c1cc(-c2ccccc2)on1)c1ccccc1` (centres undefined), the inhibition is 58.1%.

`COc1cccc(CNC(=O)c2n[nH]c3ccccc23)c1`: the inhibition is 15.2%.

`CC(=O)N1CCC(N(C(=O)Nc2ccc(Cl)cc2)C(C)C)CC1`: the inhibition is 15.3%.

With `Nc1nnnn1/N=C/c1cc([N+](=O)[O-])ccc1O`, the inhibition was 6.19%.

With `Cc1cccc(NC(=O)c2sc3nc4c(c(-c5ccco5)c3c2N)CCC4)c1`, the inhibition was 34.4%.

Regarding `C=CCNC(=O)c1ccc(C)c(Br)c1`, the inhibition is 24.2%.

In the case of `CCOCc1nnc(NC(=O)CSc2ccc(C)cc2)s1`, the inhibition was 12.8%.

In the case of `COC(=O)c1ccc(S(=O)(=O)NCc2ccccc2)n1C`, the inhibition is 15.6%.

For the molecule `COc1ccc(NS(=O)(=O)c2ccc(NC(=S)NC(=O)/C=C/c3ccc(C)cc3)cc2)nn1`, the inhibition was 95.5% (active).

Take `CCCCCCC(=O)N(O)C1CC(=O)N(c2ccccc2)C1=O` (centres undefined): the inhibition was 106% (active).

For the molecule `COc1ccc(NC(=O)C2=NNC(=O)CC2)cc1S(=O)(=O)N1CCCCC1`, the inhibition is 14.5%.

As to `NC(=O)C1(N2CCCCC2)CCN(C(=O)c2ccc(C#Cc3ccccc3)o2)CC1`, the inhibition is 78.8% (active).

`O=S(=O)(Nc1n[nH]c(C(F)(F)F)n1)c1ccccc1`: the inhibition was 11.6%.

As for `Cc1ccc(-n2c(SCC(=O)Nc3ncc(Cl)cc3Cl)nc3ccccc32)cc1`, the inhibition was 49.5%.

In the case of `CCOC(=O)/C(C#N)=C/c1ccc(N2CCN(Cc3ccccc3)CC2)cc1`, the inhibition is 5.69%.

For the molecule `Cc1ccsc1C(=O)OCC(=O)c1cc(C)n(CC2CCCO2)c1C` (centres undefined), the inhibition is 77.8% (active).

As for `CC(Sc1nc2ccccc2c(=O)n1Cc1ccco1)C(=O)c1ccccc1` (centres undefined), the inhibition was 16.2%.

In the case of `FC(F)(F)c1cccc(N/N=C/c2ccccc2)c1`, the inhibition was 69%.

Turning to `O=C(Nc1ccc2oc(-c3ccc4ccccc4c3)nc2c1)c1cccs1`, the inhibition is -26.2%.

Take `S=c1[nH]nc(-c2cccnc2)n1/N=C/C(Cl)=C\c1ccccc1`: the inhibition was -39.3%.

As for `COc1ccc(S(=O)(=O)N(CC(=O)N/N=C/c2ccccc2C(=O)O)c2ccccc2OC)cc1`, the inhibition is -10.7%.

Consider `CCOC(=O)c1sc2nc(SC)nc(-c3ccccc3)c2c1N`, for which the inhibition was -31.5%.

As for `Cc1ccc(-n2c(SCC(=O)Nc3ccc4c(c3)OCO4)nnc2-c2ccccn2)cc1`, the inhibition was 23%.

Regarding `C=C(C)COc1ccc(-c2n[nH]c(C)c2-c2ccccc2)c(O)c1`, the inhibition is 112% (active).

For `O=C1C(Cc2ccc(O)cc2)NC(=S)N1Cc1ccccc1` (centres undefined), the inhibition is -7.09%.

For the molecule `Cc1nn(CC(=O)N/N=C/c2ccc(F)cc2)c(C)c1[N+](=O)[O-]`, the inhibition is -4.46%.

Regarding `O=C(NCc1cccnc1)c1ccc(CS(=O)(=O)c2ccc(Br)cc2)o1`, the inhibition was 61.7%.

`O=C(c1c(Cl)cccc1Cl)N1CCN(c2cccc3[nH]ccc23)CC1`: the inhibition is 12.1%.

With `Cc1cc(-c2n[nH]c(=S)n2/N=C/c2ccco2)n[nH]1`, the inhibition was -10.9%.

Take `CCOC(=O)c1c(NC(=S)NC(=O)c2ccco2)sc2c1CCCC2`: the inhibition is 85% (active).

On to `COCCN(CCOC)S(=O)(=O)c1ccc(C(=O)Nc2nc3c(s2)CCc2ccccc2-3)cc1`, for which the inhibition was 82.3% (active).

Take `Cc1ccc(/C=C/C(=O)O)cc1S(=O)(=O)N1CCC(Cc2ccccc2)CC1`: the inhibition was -11.4%.

For the molecule `Cn1c(C(=O)O)ccc1S(=O)(=O)N(Cc1ccccc1)Cc1ccccc1`, the inhibition is 2.64%.

For the molecule `COc1ccc(C)cc1-n1nnnc1SCc1nc2ccccc2c(=O)[nH]1`, the inhibition was 12.6%.

Take `NC(=O)C1(N2CCCCC2)CCN(C(=S)Nc2ccc(Cl)cc2)CC1`: the inhibition was 8.9%.

Take `Cc1nc(N)sc1N=Nc1c(C)n(C)n(-c2ccccc2)c1=O`: the inhibition is 4.59%.
